The results in this text go back to the supplement of paper PMC6555819.

Holding throughout (test): PBM binding z-score (relative to random genomic background probes); higher = stronger binding; sequences stand for … in GC…GCGATTGACAGCGTAGAATGAAGG
Test [1] deals with RARb homodimer (NR concentration 270 nM). The method in brief:
(§1)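 Custom Agilent 4×180K protein-binding microarrays carried double-stranded probes. Their 34-nt variable regions held direct-repeat seeds, single-nucleotide variants, half-site ablations and random human genomic background sequences. Arrays were incubated 1 h with ligand-free nuclear receptor dimers in PBS pH 7.4, 2% milk, 0.02% Triton X-100, 1 mM DTT, 0.2 mg/mL BSA and 0.4 mg/ml salmon testes DNA. Antibodies against each partner (one per run) detected binding, and scanned fluorescence was regression-normalized. Binding z-scores use random background probes as reference.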

The test system of test [2] is RARg:RXRa (NR concentration 270 nM, RXRa partner concentration 90 nM). In a few lines:
as §1

The test system of test [3] is RARg homodimer (NR concentration 270 nM). The method in brief:
as §1

In test [4] the test system is RXRa DBDmut IVT, anti-RXR (DBD mutation: RXRa K156A/R161A, NR concentration 90 nM). In a few lines:
as §1

For test [5], the system named is RXRa homodimer (NR concentration 180 nM). The method in brief: as §1
The test system of test [6] is THRa:RXRa (NR concentration 90 nM, RXRa partner concentration 90 nM). In a few lines:
as §1

Test [7] deals with THRa homodimer (NR concentration 90 nM). The method in brief:
as §1

In test [8] the test system is VDR homodimer (NR concentration 270 nM). In a few lines:
as §1

Take ACAATTAGTTGAGACGAGGGCAACCGATAGGTTG: the PBM binding z-score in test [1] was 1.5; in test [2], 0.974; in test [3], 0.94; in test [4] it was 0.611; in test [5], 0.718; in test [6], 2.74. Further, the values for the PBM binding z-score in test [7] and in test [8] were 0.375 and 1.07, respectively.

With AATACAGGGTCACTAGGCCAAAGTAGGTACGAAT, the PBM binding z-score in test [1] turned out to be 3.62; in test [2] it was 5.16; in test [3] it was 4.42; in test [4], 2.71; in test [5], 5.98; in test [6], 3.48. Besides, the PBM binding z-score in test [7] was determined as 1.09; in test [8], 2.19.

On to CAAACTAGGTCAAGGTCCAAGTCGGTTTGTGCCA, for which the PBM binding z-score turned out to be 3.59 in test [1]; 3.87 in test [2]; 5.33 in test [3]; 1.76 in test [4]; 3 in test [5]; 3.18 in test [6]. Further, the PBM binding z-score worked out at 1.67 in test [7] and 1.7 in test [8].

With CGTCAAAGTTCAAGGTAACTTAACAGAAAGCAGC, the PBM binding z-score in test [1] was 3.81; in test [2], 5.06; in test [3] it was 6.29; in test [4], 4.24; in test [5] it was 4.36; in test [6] it was 2.71. Also, the results for the PBM binding z-score in test [7] and in test [8] were 0.957 and 2.74, respectively.

For the sequence CAAACTAGGTCAAGAAGTCAAAGTCCGCTTCCCG, the PBM binding z-score in test [1] was found to be 3.2; in test [2], 4.44; in test [3], 4.23; in test [4], 1.32; in test [5] it was 2.97; in test [6] it was 2.65. Also, the figures for the PBM binding z-score in test [7] and in test [8] were 0.74 and 0.478, respectively.

As for ACAGACAAGTGATGAAGGTAACTCAGGCTATCAT, the PBM binding z-score in test [1] was 0.0016; in test [2], -0.0454; in test [3] it was 0.277; in test [4], -0.483; in test [5], 0.153; in test [6], 0.639. Further, the PBM binding z-score was -0.0791 in test [7] and -0.536 in test [8].

In the case of TAGCCTAGGTCTTGCGGGCCAGTATAGTGTCGGC, the PBM binding z-score in test [1] is -0.413; in test [2] it was -0.507; in test [3], -0.639; in test [4], -1.09; in test [5], -0.623; in test [6], -0.606. In addition, the PBM binding z-score in test [7] was -1.12; in test [8], -1.13.

For the sequence GCAGACAGGTGAAATGCAGGTAACTCAGGGTGGC, the PBM binding z-score in test [1] is 0.337; in test [2], 0.64; in test [3], 0.23; in test [4], -0.341; in test [5], 0.602; in test [6] it was 1.38. Moreover, the PBM binding z-score in test [7] was -0.107; in test [8] it was -0.285.

With ATCGAAAGGTCGTAGGTGAGTATACCCACCCGAA, the PBM binding z-score in test [1] was 2.79; in test [2], 4.48; in test [3], 3.9; in test [4] it was 1.21; in test [5], 5.28; in test [6], 2.5. In addition, the PBM binding z-score turned out to be 0.0179 in test [7] and 1.21 in test [8].

Consider GCTCGGAGGACAAGGTCGGAGCTTTGTCCGTAGA, for which the PBM binding z-score was 0.998 in test [1]; 0.842 in test [2]; 1.11 in test [3]; -0.395 in test [4]; 0.103 in test [5]; 1.37 in test [6]. In addition, the results for the PBM binding z-score in test [7] and in test [8] were 0.277 and -0.608, respectively.

Regarding CCTACTGGGCCATAGGTCATTGATTCCAATGCTC, the PBM binding z-score in test [1] came out at 2.63; in test [2] it was 2.89; in test [3], 1.95; in test [4] it was 0.122; in test [5] it was 2.63; in test [6], 1.61. Moreover, the PBM binding z-score in test [7] came out at 0.173; in test [8] it was 0.271.

Consider ACAGACAGGTGATGAAGGTAACTAAGGCTATCAT, for which the PBM binding z-score in test [1] was 0.434; in test [2], 0.422; in test [3] it was 0.552; in test [4], -0.521; in test [5] it was 0.185; in test [6], 1.28. In addition, the PBM binding z-score in test [7] is 0.245; in test [8] it was -0.317.

For TCATATAGGTAAACAAGTGAAAGTCCGTAAGTTA, the PBM binding z-score in test [1] amounted to 0.321; in test [2], 0.396; in test [3] it was 0.548; in test [4] it was 1.76; in test [5] it was 1.12; in test [6], 0.265. Besides, the values for the PBM binding z-score in test [7] and in test [8] were 0.0631 and 0.508, respectively.

For the sequence TCTTGTAGATCAAAGGTTTAGAAAGCCGAAGCCT, the PBM binding z-score is -0.342 in test [1]; -0.312 in test [2]; -0.404 in test [3]; 0.516 in test [4]; 0.291 in test [5]; -0.356 in test [6]. Besides, the PBM binding z-score in test [7] was -0.747; in test [8], 0.0902.

On to GCGTCTGGGGCATCAGCAGGTTACCATAACTTAA, for which the PBM binding z-score in test [1] was 0.953; in test [2] it was 0.859; in test [3], 0.544; in test [4], 0.254; in test [5], 0.243; in test [6] it was 1.06. Further, the PBM binding z-score in test [7] was -0.103; in test [8], -0.379.

TCTAGTTGGTCACGGAGGTCACTCACGACGGGTA: the PBM binding z-score in test [1] is 4.12; in test [2] it was 4.23; in test [3], 4.31; in test [4], 1.24; in test [5] it was 3.96; in test [6] it was 3.23. For the same sequence, the PBM binding z-score amounted to 2.26 in test [7] and 2.93 in test [8].

Take TCTTGTAGATCTGCAGGTTAAGAAAGCTGGCCAA: the PBM binding z-score was 0.11 in test [1]; -0.162 in test [2]; -0.524 in test [3]; 0.681 in test [4]; 0.267 in test [5]; 0.319 in test [6]. Further, the PBM binding z-score was -0.531 in test [7] and -0.245 in test [8].
